# Laboratory results from paper PMC11062922 (Nature Chemical Biology, 2023).
# Where two headings read alike, the source gives them in different places.
# How the values were obtained:
# Set-up in all cases: species or system human, MV4-11 + K-562 + COLO205 + SK-N-BE2 + OVCAR-8
# IRAK3 = settings: read-out: apparent Kd, n = 1
# PIK3CD = settings: read-out: apparent Kd, n = 1
# PKN2 = settings: read-out: apparent Kd, n = 1
# RPS6KB1 = settings: read-out: apparent Kd, n = 1
# AURKB = settings: read-out: apparent Kd, n = 1
# MAP3K11 = settings: read-out: apparent Kd, n = 1
# MARK2 = settings: read-out: apparent Kd, n = 1
# NUAK2 = settings: read-out: apparent Kd, compound concentrations: 100 nM and 1000 nM (sheet 'Samples'), n = 1
# PAK6 = settings: read-out: apparent Kd, n = 1
# PRKCA = settings: read-out: apparent Kd, n = 1
# RPS6KA3 = settings: read-out: apparent Kd, n = 1
# TTK = settings: read-out: apparent Kd, n = 1
# CIT = settings: read-out: apparent Kd, n = 1
# ACVR1B = settings: read-out: apparent Kd; compound concentrations:100 nM and 1000 nM (sheet 'Samples'); n = 1
# EPHB1 = settings: read-out: apparent Kd; compound concentrations:100 nM and 1000 nM (sheet 'Samples'); n = 1
# BTK = settings: read-out: apparent Kd; compound concentrations: 100 nM and 1000 nM (sheet 'Samples'), CATDS: 1.9599592223560901E-2; n = 1
# MAPK14 = settings: read-out: apparent Kd, compound concentrations: 100 nM and 1000 nM (sheet 'Samples'), n = 1
# BUB1 = settings: read-out: apparent Kd; compound concentrations:100 nM and 1000 nM (sheet 'Samples'); n = 1
# [1] = compound concentrations:100 nM and 1000 nM (sheet 'Samples')
smiles,measurement,setting,value
c1ccc(-c2n[nH]cc2Nc2ccnc3ccccc23)nc1 [GW694077X],potency estimated from few doses,"IRAK3; compound concentrations: 100 nM and 1000 nM (sheet 'Samples'), CATDS: 9.0170551839232005E-2",57.6 nM
same,potency estimated from few doses,"PIK3CD; compound concentrations: 100 nM and 1000 nM (sheet 'Samples'), CATDS: 5.6537253255213298E-2",148 nM
same,potency estimated from few doses,"PKN2; compound concentrations: 100 nM and 1000 nM (sheet 'Samples'), CATDS: 2.23851306081322E-2",2310 nM
COc1cc(Nc2nccc(N3CCC(NC(=O)c4cccc(NC(C)=O)c4)C3)n2)cc(OC)c1OC (centres unmarked) [GSK1379754A],potency estimated from few doses,"IRAK3; compound concentrations: 100 nM and 1000 nM (sheet 'Samples'), CATDS: 0.18683076270721999",372 nM
same,potency estimated from few doses,"RPS6KB1; compound concentrations: 100 nM and 1000 nM (sheet 'Samples'), CATDS: 8.2773531247457094E-2",1830 nM
O=C(O)C(F)(F)F.O=C(O)C(F)(F)F.O=c1[nH]ccc2nc(N[C@@H]3CCCNC3)nc(Nc3ccc(S(=O)(=O)N4CCOCC4)cc3)c12.O=c1[nH]ccc2nc(N[C@@H]3CCCNC3)nc(Nc3ccc(S(=O)(=O)N4CCOCC4)cc3)c12 [GSK2177277A],potency estimated from few doses,"AURKB; compound concentrations: 100 nM and 1000 nM (sheet 'Samples'), CATDS: 9.0566947478628902E-3",373 nM
same,potency estimated from few doses,"MAP3K11; compound concentrations: 100 nM and 1000 nM (sheet 'Samples'), CATDS: 9.6570166700827697E-3",305 nM
same,potency estimated from few doses,"MARK2; compound concentrations: 100 nM and 1000 nM (sheet 'Samples'), CATDS: 1.4475960848297199E-2",105 nM
same,potency estimated from few doses,NUAK2; CATDS: 4.5069810988754302E-2,13.3 nM
same,potency estimated from few doses,"PAK6; compound concentrations: 100 nM and 1000 nM (sheet 'Samples'), CATDS: 6.8069472857734698E-3",1140 nM
same,potency estimated from few doses,"PKN2; compound concentrations: 100 nM and 1000 nM (sheet 'Samples'), CATDS: 1.4426641074697899E-2",105 nM
same,potency estimated from few doses,"PRKCA; compound concentrations: 100 nM and 1000 nM (sheet 'Samples'), CATDS: 8.97994124779509E-3",383 nM
same,potency estimated from few doses,"RPS6KA3; compound concentrations: 100 nM and 1000 nM (sheet 'Samples'), CATDS: 8.0041967490872001E-3",573 nM
same,potency estimated from few doses,"TTK; compound concentrations: 100 nM and 1000 nM (sheet 'Samples'), CATDS: 6.1777236356659101E-3",1950 nM
CN(C)CC(O)COc1ccc(Nc2nccc(-c3cnn4nc(N5CCOCC5)ccc34)n2)cc1 (centres unmarked) [GW767488X],potency estimated from few doses,CIT; [1],998 nM
same,potency estimated from few doses,IRAK3; [1],64.8 nM
same,potency estimated from few doses,TTK; [1],2040 nM
CNc1cc(-c2ccc3c(N)n[nH]c3c2)nc(N)n1 [GSK2224810A],potency estimated from few doses,ACVR1B,361 nM
same,potency estimated from few doses,EPHB1,1180 nM
same,potency estimated from few doses,PIK3CD; [1],83.4 nM
O=C(O)C(F)(F)F.O=c1[nH]ccc2nc(N[C@@H]3CCNC3)nc(Nc3cc(Cl)cc(Cl)c3)c12 [GSK2188764A],potency estimated from few doses,MAP3K11; [1],813 nM
same,potency estimated from few doses,MARK2; [1],535 nM
same,potency estimated from few doses,PAK6; [1],538 nM
same,potency estimated from few doses,PRKCA; [1],905 nM
same,potency estimated from few doses,RPS6KB1; [1],1520 nM
Cl.Cl.NC[C@H](CC1CCCCC1)NC(=O)c1ccc(-c2ccnc3[nH]ccc23)s1.NC[C@H](CC1CCCCC1)NC(=O)c1ccc(-c2ccnc3[nH]ccc23)s1 [GSK1581428A],potency estimated from few doses,PKN2; [1],452 nM
same,potency estimated from few doses,PRKCA; [1],2080 nM
same,potency estimated from few doses,RPS6KB1; [1],179 nM
Cl.Nc1nc(-c2ccc3c(c2)C(=Cc2cc(Br)c(O)c(Br)c2)C(=O)N3)cs1 [GW407323A],potency estimated from few doses,"TTK; compound concentrations: 100 nM and 1000 nM (sheet 'Samples'), CATDS: 2.7527023575449099E-2",2150 nM
NS(=O)(=O)c1ccc(N/C=C2\C(=O)Nc3ccc4ncsc4c32)cc1 [GW297361X],potency estimated from few doses,"TTK; compound concentrations: 100 nM and 1000 nM (sheet 'Samples'), CATDS: 3.2979280004825598E-2",1400 nM
COc1cc[nH]c1/C=C1\C(=O)Nc2ccc([N+](=O)[O-])c(N3CC[C@@H](O)C3)c21 [RO0504985-000],potency estimated from few doses,NUAK2; CATDS: 3.1931655972065397E-2,1490 nM
Cc1occc1-c1nc(N)c(OC[C@@H](N)Cc2c[nH]c3ccccc23)cc1-c1cc2c(C)n[nH]c2cn1 [GSK1660450B],potency estimated from few doses,CIT; [1],135 nM
same,potency estimated from few doses,MARK2; [1],639 nM
same,potency estimated from few doses,PIK3CD; [1],8.67 nM
same,potency estimated from few doses,PKN2; [1],2110 nM
same,potency estimated from few doses,PRKCA; [1],40 nM
same,potency estimated from few doses,RPS6KA3; [1],861 nM
same,potency estimated from few doses,RPS6KB1; [1],112 nM
Cl.Cn1cc(C2=C(c3c4n(c5ccccc35)CCNC4)C(=O)NC2=O)c2ccccc21 [RO0318365-001],potency estimated from few doses,"PRKCA; compound concentrations: 100 nM and 1000 nM (sheet 'Samples'), CATDS: 4.6045234882761202E-2",2150 nM
COc1cc[nH]c1/C=C1\C(=O)Nc2ccc(F)c(C#C[C@@H](O)[C@@H](N)[C@@H](C)O)c21 [RO0283120-000],potency estimated from few doses,MARK2; [1],803 nM
same,potency estimated from few doses,TTK; [1],1180 nM
NS(=O)(=O)c1ccc(NC=C2C(=O)Nc3ccc4ncsc4c32)cc1 [GW589933X],potency estimated from few doses,"AURKB; compound concentrations: 100 nM and 1000 nM (sheet 'Samples'), CATDS: 1.80896314222295E-2",1370 nM
same,potency estimated from few doses,NUAK2; CATDS: 1.7918277394981801E-2,1420 nM
same,potency estimated from few doses,"TTK; compound concentrations: 100 nM and 1000 nM (sheet 'Samples'), CATDS: 2.1205991954571499E-2",817 nM
Cl.Cl.NCC(NC(=O)c1cc(-c2ccnc3[nH]ccc23)cs1)c1ccccc1.NCC(NC(=O)c1cc(-c2ccnc3[nH]ccc23)cs1)c1ccccc1 (centres unmarked) [GSK1229959A],potency estimated from few doses,"CIT; compound concentrations: 100 nM and 1000 nM (sheet 'Samples'), CATDS: 3.2542810657946203E-2",113 nM
same,potency estimated from few doses,"PIK3CD; compound concentrations: 100 nM and 1000 nM (sheet 'Samples'), CATDS: 7.85579878499649E-2",13.2 nM
same,potency estimated from few doses,"PKN2; compound concentrations: 100 nM and 1000 nM (sheet 'Samples'), CATDS: 3.5150417589149101E-2",88.5 nM
same,potency estimated from few doses,"RPS6KB1; compound concentrations: 100 nM and 1000 nM (sheet 'Samples'), CATDS: 2.0581414615248698E-2",679 nM
Nc1nc(-c2ccc3c(N)n[nH]c3c2)cc(N2CCCC(NC(=O)c3ccccc3)C2)n1 (centres unmarked) [GSK2286775B],potency estimated from few doses,AURKB; [1],414 nM
COc1cc2ncn(-c3cc(OCc4ccccc4S(C)(=O)=O)c(C#N)s3)c2cc1OC [GSK319347A],potency estimated from few doses,"AURKB; compound concentrations: 100 nM and 1000 nM (sheet 'Samples'), CATDS: 0.10534744790645301",893 nM
Cl.Cn1c(=O)c(Cc2ccccc2F)cc2cnc(NC3CCOCC3)nc21 [RO3305377-001],potency estimated from few doses,BTK,1180 nM
same,potency estimated from few doses,MAPK14; CATDS: 8.5761159080735103E-2,105 nM
same,potency estimated from few doses,"PAK6; compound concentrations: 100 nM and 1000 nM (sheet 'Samples'), CATDS: 1.7508305071041501E-2",1640 nM
NS(=O)(=O)c1ccc(N/N=C2\C(=O)Nc3ccc4ncccc4c32)cc1 [GW305178X],potency estimated from few doses,"TTK; compound concentrations: 100 nM and 1000 nM (sheet 'Samples'), CATDS: 4.7574405243594603E-2",1130 nM
CN[C@H](C#Cc1c(F)ccc2c1/C(=C/c1[nH]ccc1OC)C(=O)N2)CO.Cl [RO0283049-001],potency estimated from few doses,"TTK; compound concentrations: 100 nM and 1000 nM (sheet 'Samples'), CATDS: 1.9624563492428401E-2",2080 nM
O=C(Nc1n[nH]c2nc(-c3ccccc3O)ccc12)C1CC1 [SB-711880],potency estimated from few doses,MAP3K11; [1],1520 nM
same,potency estimated from few doses,MARK2; [1],2380 nM
COc1ccc(Nc2nccc(NCCNC(=O)Nc3cc(C)ccc3C)n2)cc1 [GSK1379899A],potency estimated from few doses,"PIK3CD; compound concentrations: 100 nM and 1000 nM (sheet 'Samples'), CATDS: 0.14570623002858099",175 nM
CN(C)c1ccc2c(c1)/C(=C/Nc1ccc(S(N)(=O)=O)cc1)C(=O)N2 [GW416469X],potency estimated from few doses,"PIK3CD; compound concentrations: 100 nM and 1000 nM (sheet 'Samples'), CATDS: 0.23489654545894101",138 nM
CCn1c(-c2nonc2N)nc2cncc(C(=O)N3CC[C@H](N)C3)c21.Cl [SB-772077-B],potency estimated from few doses,BUB1,1790 nM
same,potency estimated from few doses,CIT; [1],1450 nM
same,potency estimated from few doses,PKN2; [1],73.8 nM
same,potency estimated from few doses,PRKCA; [1],826 nM
same,potency estimated from few doses,RPS6KB1; [1],93.8 nM
Nc1nccc(-c2ccc3c(N)n[nH]c3c2)n1 [GSK1034945A],potency estimated from few doses,MARK2; [1],1440 nM
CC(C)(CO)CNC(=O)c1ccc2c(c1)/C(=N/Nc1ccc(S(N)(=O)=O)cc1)C(=O)N2 [GW301784X],potency estimated from few doses,TTK; [1],983 nM
CCn1c(-c2nonc2N)nc2cncc(Br)c21 [SB-738004],potency estimated from few doses,PKN2; [1],122 nM
same,potency estimated from few doses,PRKCA; [1],1290 nM
same,potency estimated from few doses,RPS6KB1; [1],360 nM
CNCC1CCn2c(c(C3=C(c4cn(C)c5ccccc45)C(=O)NC3=O)c3ccccc32)C1 (centres unmarked) [RO0318676-000],potency estimated from few doses,"PRKCA; compound concentrations: 100 nM and 1000 nM (sheet 'Samples'), CATDS: 0.32206529387914401",11.4 nM
same,potency estimated from few doses,"RPS6KA3; compound concentrations: 100 nM and 1000 nM (sheet 'Samples'), CATDS: 2.8652335073443402E-2",1620 nM
same,potency estimated from few doses,"RPS6KB1; compound concentrations: 100 nM and 1000 nM (sheet 'Samples'), CATDS: 3.9813258984907299E-2",600 nM
CCC(CC)(CC)n1cnc2c(N)ncnc21 [SKF-97620],potency estimated from few doses,MAPK14; CATDS: 3.1976912509304997E-2,857 nM
same,potency estimated from few doses,"PIK3CD; compound concentrations: 100 nM and 1000 nM (sheet 'Samples'), CATDS: 0.27263149415517701",20.5 nM
